# ERp5 inh: inhibitors of ERp5-driven insulin aggregation, primary screen, biochemical, turbidity, absorbance 650 nm, single point. Protein disulfide-isomerase A6 (Homo sapiens), Q15084. 90 min. inhibition, % at 9.99 µM. hit rate 0.05% among 350,000. AID 651711, 2012;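 active = mean replicate inhibition above about 25%, with every replicate also reaching it, limit read from the data, passing the limit was not always enough; inconclusive = only one of those two criteria met; inactive = neither criterion met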
# PDI inh: inhibitors of human PDI, primary screen, biochemical, turbidity, single point, plate reader | Protein disulfide-isomerase (Homo sapiens), P07237 | PDI insulin aggregation turbidity, A650, 90 min | inhibition, % at 10 µM | hit rate 0.052% among 350,000 | AID 588391, 2011;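 active = mean inhibition across replicates of 30% or more, whatever share of single replicates reach that level; inconclusive = mean inhibition below 30% while every single replicate reaches 30%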
# Rtt109 HAT inh: inhibitors of C. albicans Rtt109/Vps75 HAT, primary screen, biochemical, ThioGlo CoA-SH fluorescence, plate reader; Histone acetyltransferase RTT109 (Candida albicans (strain SC5314 / ATCC MYA-2876)), …; purified Rtt109/Vps75, 4 h; inhibition, % at 34.9 µM; hit rate 0.16% among 330,000;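 active = inhibition of at least 50% in every replicate; inconclusive = best replicate reaches 50% inhibition but some replicates fall short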
# Target sequence (Q5AAJ8 whole entry, looked up): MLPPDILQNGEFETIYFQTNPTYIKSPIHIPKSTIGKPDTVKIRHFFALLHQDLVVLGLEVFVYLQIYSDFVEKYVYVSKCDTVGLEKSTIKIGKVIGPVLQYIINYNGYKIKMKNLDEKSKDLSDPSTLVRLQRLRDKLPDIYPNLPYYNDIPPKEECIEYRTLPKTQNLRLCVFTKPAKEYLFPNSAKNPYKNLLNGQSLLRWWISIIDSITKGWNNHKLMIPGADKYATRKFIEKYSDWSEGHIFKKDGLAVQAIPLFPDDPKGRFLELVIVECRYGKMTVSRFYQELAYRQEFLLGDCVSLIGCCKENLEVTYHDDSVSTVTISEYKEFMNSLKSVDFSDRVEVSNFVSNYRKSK
# SIRT5 inh: SIRT5 desuccinylase inhibitors, primary screen, biochemical, fluorescence imaging, single point, set 5. Purified SirT5, succinyl-peptide AMC, trypsin-coupled fluorescence. inhibition, % at 15 µM. hit rate 1.1% among 330,000; in the data active = inhibition above about 15%; inconclusive = no clear call, values can overlap the other calls
# Target sequence (Q9NXA8 whole entry, looked up): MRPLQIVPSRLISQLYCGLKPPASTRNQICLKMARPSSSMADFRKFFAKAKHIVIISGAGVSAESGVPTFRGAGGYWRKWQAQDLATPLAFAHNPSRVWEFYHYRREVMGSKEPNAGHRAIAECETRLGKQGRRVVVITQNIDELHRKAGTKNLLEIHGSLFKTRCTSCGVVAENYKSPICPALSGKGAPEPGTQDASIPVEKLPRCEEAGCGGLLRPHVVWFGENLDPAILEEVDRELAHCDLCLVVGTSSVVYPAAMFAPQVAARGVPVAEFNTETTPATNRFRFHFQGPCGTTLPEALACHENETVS
# DENV2 CPE rescue: inhibitors of DENV2 cytopathic effect, primary screen, cell-based, plate reader, single concentration. DENV2-infected cells, cytopathic effect rescue. CPE inhibition, % at 9.99 µM. hit rate 1.7% among 350,000. AID 651640, 2012; in the data active = CPE inhibition above about 20%, passing the limit was not always enough; inconclusive = no clear call, values can overlap the other calls; tested in BHK-21 cells;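 also: 0% = median of neutral control wells and 100% = median of positive control wells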
# An asterisk follows results filed as active; ? = inconclusive; nt = not tested or not shown; ! = a repeat was not active. Most compounds without a hit are left out; they make up all but 2.3% or so of the library.
SMILES,ERp5 inh,PDI inh,Rtt109 HAT inh,SIRT5 inh,DENV2 CPE rescue
O=C(c1ccncc1)N1CC(=O)N2[C@H](CO)[C@@H](c3ccc(-c4ccccc4)cc3)[C@@H]2C1,-1.0,nt,nt,6.7,11.3
COc1cccc(C(=O)Nc2ccc3c(c2)C(=O)N(C)[C@@H]2CC[C@@H](CC(=O)NCC(F)(F)F)O[C@@H]2CO3)c1,0.3,nt,nt,-3.0,-5.1
O=C(Nc1ccc(Cl)c(Cl)c1)N[C@H]1CC[C@H](CCn2cc(C3CCCC3)nn2)O[C@H]1CO,0.5,nt,nt,0.2,11.5
C[C@H](CO)N1C[C@H](C)[C@@H](CN(C)S(=O)(=O)c2cn(C)cn2)Oc2c(NS(=O)(=O)c3ccccc3)cccc2C1=O,6.3,3.5,-4.6,-7.8,23.1*!
COCC(=O)N1[C@H](CO)[C@H](c2ccccc2)[C@@H]1CNC(=O)c1ccccn1,-1.2,nt,nt,15.0*,-3.6
C[C@@H]1CCCCO[C@H](CN(C)C(=O)C2CCCCC2)[C@@H](C)CN([C@H](C)CO)C(=O)c2cc(NC(=O)Nc3ccc(C(F)(F)F)cc3)ccc2O1,4.6,nt,nt,-5.9,-0.4
CCOC(=O)C1CCCN(S(=O)(=O)c2ccc3c(c2)CC(C)N3C(=O)C2CC2)C1 (configuration not stated),-0.4,1.1,3.2,-0.4,3.4
C[C@@H]1CN([C@H](C)CO)C(=O)Cc2cc(NS(=O)(=O)c3cccs3)ccc2O[C@H]1CN(C)Cc1ccc(C(=O)Nc2ccccc2N)cc1,-0.7,nt,nt,-1.8,38.9*
CO[C@H]1CN(C)C(=O)c2cc(NC(=O)c3ccccc3F)ccc2OC[C@H](C)NC[C@@H]1C,6.1,nt,nt,24.6*,9.0
CCCCC1OC2(C)OC(=N)C1(C#N)C(C#N)(C#N)C2c1ccccc1 (configuration not stated),0.8,3.1,9.3,nt,72.7*
CN(C)C(=O)c1ccc(-c2ccc([C@@H]3[C@@H](CO)N4CCCCN(S(C)(=O)=O)C[C@@H]34)cc2)cc1,-3.5,nt,nt,-1.2,-6.7
CCCCCSc1nnc(N)s1,nt,3.1,-2.9,-3.6,31.9*
C[C@H](CO)N1C[C@H](C)[C@@H](CN(C)C(=O)Nc2ccccc2)Oc2ccc(NS(=O)(=O)c3ccc(F)cc3)cc2C1=O,0.4,1.8,3.5,4.2,1.7
CN(C)C(=O)c1ccc(-c2ccc3c(c2)[C@H]2[C@H](CCN2C(=O)c2ccccn2)[C@H](CO)N3C)cc1,nt,nt,nt,nt,-5.8
O=c1c(O[C@@H]2O[C@H](CO)C(O)C2O)c(-c2ccc(O)c(O)c2)oc2cc(O)cc(O)c12 (some centres not stated),nt,41.1*,-0.8,nt,nt
COc1ccc(OC)c2cc3ccccc3cc12,2.8,2.2,7.7,nt,-2.6
O=C(N[C@H]1CC[C@@H](CCNC(=O)C2CCCC2)O[C@H]1CO)c1ccccn1,6.4,nt,nt,4.2,43.6*
Cc1ccccc1S(=O)(=O)N1C[C@@H](O)COC[C@H]2O[C@H](CC(=O)N3CCC(Cc4ccccc4)CC3)CC[C@@H]21,-3.7,nt,nt,-1.0,67.7*
COc1cccc(-c2ccc([C@@H]3[C@H](CO)N4C(=O)CN(C(=O)C5CCCC5)C[C@@H]34)cc2)c1,-1.7,nt,nt,-15.0,-7.0
C[C@H](CO)N1C[C@H](C)[C@@H](CN(C)C(=O)c2cccc(F)c2)Oc2cc(-c3ccncc3)ccc2S1(=O)=O,-3.2,nt,nt,-2.8,-2.5
C[C@@H]1CN([C@@H](C)CO)C(=O)c2cc(NC(=O)Nc3ccc(C(F)(F)F)cc3)ccc2O[C@H]1CN(C)Cc1ccc(C(=O)Nc2ccccc2N)cc1,-1.6,nt,nt,4.3,6.0
COc1ccc(CN(C)C[C@H]2OCCCC[C@H](C)Oc3ccc(NC(=O)Nc4ccc(OC)cc4)cc3C(=O)N([C@@H](C)CO)C[C@@H]2C)cc1,3.0,nt,nt,-0.1,?
O=C1C=C(c2cccc(Br)c2)C[C@@H](c2ccc(Cl)cc2)C1,-3.3,6.5,-5.4,nt,32.2*
Cc1ccc(CN2CCN(Cc3cn(C(C)C)c4ccccc34)CC2CCO)o1 (configuration not stated),-1.2,6.1,-3.7,-0.8,-4.5
CC(C)CC#Cc1ccc2c(c1)O[C@@H](CN(C)Cc1ccccc1F)[C@@H](C)CN([C@H](C)CO)S2(=O)=O,-1.6,nt,nt,0.6,14.3
SMILES,ERp5 inh,PDI inh,Rtt109 HAT inh,SIRT5 inh,DENV2 CPE rescue
C[C@H](CO)N1C[C@H](C)[C@H](CN(C)S(=O)(=O)c2cccs2)Oc2c(NC(=O)CCCCCC(=O)Nc3ccccc3N)cccc2C1=O,1.5,nt,nt,9.2,22.3*
O=C1C=C(c2cc(Cl)cc(Cl)c2)C[C@@H](c2ccc3c(c2)OCO3)C1,10.3,-3.4,2.0,nt,28.2*
Cc1ccc(SCCC(=O)NC2CC2)cc1,-3.2,9.8,-1.0,16.0*,-5.1
Cc1ccccc1NC(=O)c1ccc(S(=O)(=O)N(C)C)cc1,1.2,0.2,-12.8,nt,50.9*
CO[C@H]1CN(C)C(=O)c2cc(NC(=O)Nc3cc(F)ccc3F)ccc2OC[C@H](C)NC[C@@H]1C,2.9,nt,nt,-2.5,8.7
CC(C)C#Cc1ccc([C@@H]2[C@H](C#N)N(C(=O)C3CC3)[C@H]2CO)cc1,-0.1,nt,nt,1.0,?
C[C@@H]1CN([C@H](C)CO)C(=O)c2cccc(NS(C)(=O)=O)c2O[C@@H]1CN(C)Cc1ccccc1,-1.4,nt,nt,5.7,3.4
O=C(Cc1nnc(NC(=O)Nc2ccc(Cl)cc2)s1)NCc1ccccc1,4.7,-5.6,15.1,38.3*,5.2
C[C@H](CO)N1C[C@H](C)[C@@H](CN(C)CC2CCCCC2)Oc2c(NS(=O)(=O)c3ccc(F)cc3)cccc2C1=O,-3.4,9.1,-3.8,26.8*!,-7.6
COc1ccc2c3c(n(C)c2c1)[C@@H](CO)N(C(=O)Nc1ccc(F)cc1)CC31CCN(S(=O)(=O)c2cccc(C)c2)CC1,-3.2,nt,nt,13.2,-2.9
COCC(=O)N1[C@H](CO)[C@H]2c3ccccc3N(C(=O)c3cccnc3)C[C@H]21,4.2,nt,nt,5.6,58.8*
C[C@@H]1CN([C@H](C)CO)C(=O)c2cccc(N(C)C)c2O[C@H]1CN(C)Cc1ccccc1,-1.8,nt,nt,0.5,0.7
CCCNC(=O)N1[C@@H](CO)[C@H](c2ccccc2)C12CN(C(=O)CC1CC1)C2,-1.0,nt,nt,37.6*,-1.6
COc1ccc(NC(=O)Nc2ccc3c(c2)C(=O)N([C@H](C)CO)C[C@H](C)[C@@H](CN(C)S(=O)(=O)c2ccc(OC)cc2)O3)cc1,9.4,9.9,11.8,1.2,26.4*!
C[C@@H]1CCCCO[C@H](CN(C)C(=O)c2ccccc2)[C@H](C)CN([C@@H](C)CO)C(=O)c2cc(NC(=O)CCCCCC(=O)Nc3ccccc3N)ccc2O1,4.2,nt,nt,1.8,20.3*
O=C(O)C[C@@H]1CC[C@H](NC(=O)c2ccccc2F)[C@@H](CO)O1,6.0,nt,nt,-0.8,2.2
COc1ccc(S(=O)(=O)N(C)C[C@H]2Oc3ccc(NC(=O)Nc4ccc(F)cc4)cc3CC(=O)N([C@@H](C)CO)C[C@H]2C)cc1,nt,nt,nt,nt,23.3*
C[C@@H]1CN([C@@H](C)CO)C(=O)c2cc(C3=CCCC3)cnc2O[C@@H]1CN(C)C(=O)NC1CCCC1,0.9,nt,nt,3.1,-4.3
CC(C)NC(=O)N(C)C[C@@H]1Oc2ncc(C#Cc3ccncc3)cc2C(=O)N([C@@H](C)CO)C[C@H]1C,6.8,nt,nt,-1.0,3.0
O=C(OCc1cn([C@H]2CN(C(=O)C3CCCCC3)[C@@H](c3ccccc3)C[C@@H]2O)nn1)c1ccccc1,2.3,2.0,nt,4.8,24.9*

# Screens: PubChem BioAssay, Broad Institute
